# From PubChem BioAssay
# Hits are enriched below; roughly 10% of the tested compounds scored in any of these assays.
# PNC assembly inh: blocks assembly of the perinucleolar compartment; PC3M PTB-GFP, PNC prevalence imaging, 16 h; stronger effect = lower value; activity change (PNC), negative = inhibition, % at 10 µM; 140,000 compounds, 3.1% hits; AID 2417;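 active = readout at or below -70, meaning at least 70% loss of cells showing the perinucleolar compartment, a nuclear body marking cancer cells; inconclusive = readout between -30 and a set limit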;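 also: plate controls were DMSO wells for no effect and camptothecin positive control wells for full effect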
#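 Read-out is percentage of cells bearing a perinucleolar compartment, from automated 20x imaging of fixed, Hoechst-stained PC3M PTB-GFP cells. Cells were seeded 4 h, then exposed 16 h to compound (23 nl of library stock) in duplicate plates.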
# HPGD inh: inhibitors of human 15-hydroxyprostaglandin dehydrogenase (HPGD); Potency, µM, without a hit: at the highest dose activity change, negative = inhibition, usual class: inhibitors; purified HPGD, NADH fluorescence kinetic, PGE2 substrate; 150,000 compounds, 4.3% hits; active = well fitted inhibition curve with a large enough effect, not every such curve was filed as active; inconclusive = small, poorly fitted or top-dose-only effect, or another doubt; inactive = no such curve, though single readings can be large or run the other way; also: potency is read from the fitted curve at half-maximal effect
#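 20 nM HPGD preincubated 15 min at room temperature with compound in 50 mM Tris-HCl pH 8, 0.01% Tween 20. Started with 1 mM NAD+ and 30 uM prostaglandin E2; NADH fluorescence (360/450 nm) read 5 times over 30-s intervals, last minus first.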
# GLA inh pH 4.5: alpha-galactosidase A (human) inhibition, pH 4.5; 230,000 tested, under 10 active; purified enzyme, 4-MU-alpha-Gal fluorescence, pH 4.5; activity change, negative = inhibition, % at 105 µM; AID 1467; P06280;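 also: 0% = full activity with enzyme and -100% = basal without enzyme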
# aGal spleen mod: alpha-galactosidase A (human) modulation; 240,000 compounds, 0.008% hits; human spleen homogenate, 4MU-alpha-Gal fluorescence, 40 min; Potency, µM (highest dose often 80 µM), without a hit: at the top dose activity change, negative = inhibition, usual class: inhibitors;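 also: potency is read from the fitted curve at half-maximal effect; 0% = enzyme with vehicle and -100% = no enzyme basal signal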
#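 Fluorogenic readout (Ex 365/Em 440 nm) of 4-methylumbelliferone released from 1 mM 4-MU-alpha-galactoside by spleen homogenate, 40 min at 37C, pH 5.0. Data normalized to no-enzyme and enzyme controls; Hill-equation AC50 from compound titrations.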
# ALDH1A1 inh: inhibitors of human aldehyde dehydrogenase 1A1. P00352. Purified ALDH1A1, NADH fluorescence, propionaldehyde substrate. Potency, µM (titrated, usually from 75.3 µM), inactives show top-dose activity, negative = inhibition, usual class: inhibitors. 220,000 compounds, 7.3% hits. AID 1030; active = well fitted inhibition curve with a large enough effect, not every such curve was filed as active; inconclusive = small, poorly fitted or top-dose-only effect, or another doubt; inactive = no such curve, though single readings can be large or run the other way;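 also: potency is read from the fitted curve at half-maximal effect; plate controls were no enzyme wells and a reference inhibitor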
# ALOX12 inhib: 12-hLO (ALOX12) enzyme inhibition; 150,000 compounds, 0.12% hits; P18054; Potency, µM (titrated, usually from 57.1 µM), for inactives: top-dose activity change, negative = inhibition, usual class: inhibitors; purified 12-hLO, xylenol orange hydroperoxide absorbance; AID 1452; also: potency is read from the fitted curve at half-maximal effect; nearly all actives have a fitted effect of over 55% in size
# Target sequence (P18054 whole entry, looked up): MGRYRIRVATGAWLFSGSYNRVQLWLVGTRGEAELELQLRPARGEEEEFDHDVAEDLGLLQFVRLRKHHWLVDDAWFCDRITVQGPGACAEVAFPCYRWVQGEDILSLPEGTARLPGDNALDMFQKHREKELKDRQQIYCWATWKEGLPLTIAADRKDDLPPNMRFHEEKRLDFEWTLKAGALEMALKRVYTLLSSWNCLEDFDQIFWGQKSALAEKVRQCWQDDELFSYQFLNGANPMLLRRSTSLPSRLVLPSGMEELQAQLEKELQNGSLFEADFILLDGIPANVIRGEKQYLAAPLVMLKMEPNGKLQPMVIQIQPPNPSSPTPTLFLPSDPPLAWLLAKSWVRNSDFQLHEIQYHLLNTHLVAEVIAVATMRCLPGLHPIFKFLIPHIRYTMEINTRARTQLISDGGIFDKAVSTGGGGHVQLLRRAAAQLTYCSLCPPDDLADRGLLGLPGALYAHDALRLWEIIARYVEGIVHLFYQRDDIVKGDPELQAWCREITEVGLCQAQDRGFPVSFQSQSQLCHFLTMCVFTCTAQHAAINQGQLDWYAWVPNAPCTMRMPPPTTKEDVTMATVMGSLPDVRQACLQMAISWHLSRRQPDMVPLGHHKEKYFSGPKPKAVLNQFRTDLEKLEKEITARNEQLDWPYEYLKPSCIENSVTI
#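 Lipoxygenase turnover measured by absorbance at 573 and 405 nm after Fe-XO development. Human 12hLO 150 nM, arachidonate 40 uM, pH 7.0 Hepes buffer with detergent; 15 min compound preincubation, 30 min reaction.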
# An asterisk follows results filed as active; ? = inconclusive; · = not tested or not shown; [ ] = another dose, or the depositor's remark. Unless noted, calls follow the shape of the dose curve; as a rule, active = well fitted curve in the direction sought with a large enough effect; inconclusive = small, poorly fitted or top-dose-only effect, or another doubt; inactive = no such curve, though single readings can be large; an effect the other way counts as inactive or inconclusive. Unless noted, % is scaled to controls: 0 for no effect and ±100 for the full control effect.
SMILES,PNC assembly inh,HPGD inh,GLA inh pH 4.5,aGal spleen mod,ALDH1A1 inh,ALOX12 inhib
CCOC(=O)c1cnn2c(C(F)(F)F)cc(-c3ccccc3)nc12,15,?,7,12%,-10%,-5%
CCSC1=C(C#N)C(c2ccc3c(c2)OCO3)C2=C(CCCC2=O)N1 (stereo not drawn),1,14µM*,-2,10%,?,3%
O=C(Nc1ccc(F)cc1)C(c1ccccc1)N1CCN(S(=O)(=O)c2c(F)cccc2F)CC1 (stereo not drawn),0,-8%,-12,9%,7.9µM*,-3%
COc1ccc(CN2CCNC(=O)C2CC(=O)N2CCc3ccccc3C2)c(OC)c1 (stereo not drawn),·,·,4,-3%,-12%,·
CC(C)N1CC2=C(OC(N)=C(C#N)C2c2cccnc2)/C(=C/c2cccnc2)C1 (stereo not drawn),-7,-17%,12,-6%,-9%,-16%
Cc1ccc(C2=NN(Cc3nnc(-c4ccccc4)o3)C(=O)SC2)cc1,8,11µM*,-11,-22%,-8%,-1%
CCN(CC)S(=O)(=O)c1ccc(Cl)c(NC(=O)COC(=O)c2ccc(O)cc2)c1,·,·,-8,-5%,16µM*,·
C[n+]1ccccc1COc1ccc(C(C)(C)C)cc1,8,2%,1,5%,11%,5%
Cn1c(=O)c2c(nc(NCc3cccnc3)n2Cc2ccccc2Cl)n(C)c1=O,·,·,-16,13%,5%,·
COc1cc(/C=C2/C(=O)NN(c3cccc(C)c3)C2=O)cc([N+](=O)[O-])c1O,·,·,4,-8%,?,·
CCN(CC)S(=O)(=O)c1ccc(Cl)c(C(=O)NCc2ccco2)c1,·,·,-4,7%,?,·
C=CCN1C(=O)C(Cc2ccc(OCC)cc2)S/C1=N\N=C\c1cccs1 (stereo not drawn),13,-13%,0,0%,4.5µM*,-6%
CC(C)CN1C(=O)c2ccccc2C1(O)Cc1ccccc1 (stereo not drawn),-16,-16%,-4,-4%,?,3%
CCOC(=O)c1c(NC(=O)Cn2nc(C(F)F)cc2C(F)F)sc(C)c1C,37,?,-15,4%,?,-14%
Cn1c(CCNC(=O)c2ccco2)nc2cc(NS(=O)(=O)c3ccccc3)ccc21,-20,-15%,2,0%,20µM*,0%
CCN(CC)C(=O)c1ccc(C(=O)c2ccccc2)cc1,41,1µM*,-2,-3%,?,7%
Clc1ccc(CSC2=NCCN2)cc1Cl,·,-13%,·,·,-3%[13.5 µM],-3%[11.4 µM]
Cc1cc(C(=O)CSc2nncs2)c(C)n1-c1c(C)n(C)n(-c2ccccc2)c1=O,5,-3%,-1,-4%,-1%,-7%
Cc1noc(C)c1COC(=O)CCCOc1ccc(Cl)cc1Cl,-26,18µM*,-6,1%,14%,-17%
Cn1c(=O)n(C)c2cc(NS(=O)(=O)c3ccc4c(c3)CCCC4)ccc21,-23,-2%,4,5%,1µM*,?
CC1CCCN(C(=O)CSc2nc3ccccc3o2)C1 (stereo not drawn),25,13µM*,-5,-7%,-4%,-6%
CCOc1ccccc1NC(=S)/C(=C(\[O-])c1ccc2c(c1)OCCO2)[n+]1ccc(CC)cc1,36,?,-1,-2%,20µM*,-19%
Cn1cccc1/C=C1/SC(=S)N(CC(=O)O)C1=O,·,·,-4,-15%,28µM*,·
CO[C@@H]1COC(=O)CC=C[C@@H](C)[C@@H]2C=C[C@H](O)[C@@H](COC(=O)[C@H](C)NC(=O)CC=C[C@H]1C)O2,·,·,·,-3%[17.5 µM],1%[13.5 µM],·
CCNC(=S)NNC(=O)c1csc2c1CCC(C)C2 (stereo not drawn),-13,-10%,-10,4%,-6%,-5%
SMILES,PNC assembly inh,HPGD inh,GLA inh pH 4.5,aGal spleen mod,ALDH1A1 inh,ALOX12 inhib
COc1cc2c(C(=O)N3CCN(C4CCCCC4)CC3)cn(CC(C)C)c(=O)c2cc1OC,?,-8%,2,-9%,22µM*,-9%
CN1CCN(C(c2cccnc2)c2ccc3cccnc3c2O)CC1 (stereo not drawn),?,-29%,-5,8%,1.9µM*,1.6µM*
COc1ccc(-c2nc3ccccc3s2)cc1O,-90*,?,-3,5%,?,-14%
CCOC(=O)c1c(C)[nH]c(=S)c(C#N)c1-c1ccc(Cl)cc1,-108*,-16%,-4,-8%,?,-10%
COc1ccc(/C=N/NC(=O)c2ccncc2)cc1CSc1nc2ccccc2s1,?,?,-4,6%,?,-7%
O=C1CC(Sc2nnnn2C2CCCCC2)C(=O)N1c1ccccc1 (stereo not drawn),-100*,?,-7,4%,3.5µM*,1%
O=C1CC(C(=O)O)c2ccccc2N1 (stereo not drawn),23,·,3,1%,16%,-1%
COc1ccc(C2=NOC(C(=O)Nc3cccnc3)C2)cc1 (stereo not drawn),-102*,-12%,2,-1%,-7%,1%
Cc1cc(C)cc(N=Cc2[nH]c3ccc(Br)c(Cl)c3c2O)c1,-28,?,1,3%,7.9µM*,-8%
CC(=O)O[C@H]1C2=C(C(=O)[C@H]3O[C@@H]31)[C@@H]1[C@@H]3[C@@H](C)OC=C4[C@H](O)[C@H]5O[C@@H]5C(=O)[C@]43C2O[C@H]1C,·,·,·,9%[17.5 µM],13%[13.5 µM],·
Cc1ccc(CNCc2ccccc2Cl)cc1,?,-9%,-3,0%,2%,2%
CCN(CC)S(=O)(=O)c1ccc(C(=O)NCc2n[nH]c(=S)n2-c2ccc(Cl)c(Cl)c2)cc1,·,·,-15,7%,1.4µM*,·
CC(C)C[C@H](N)C(=O)N[C@H](C(=O)N[C@@H](CCCN=C(N)N)C(=O)N[C@H](CS)C(=O)NCC(=O)N[C@@H](CCCCN)C(=O)N[C@@H](Cc1cnc[nH]1)C(=O)N[C@@H](CO)C(=O)N[C@@H](CCCN=C(N)N)C(=O)O)C(C)C,·,·,·,0%,·,·
O=C(CSCc1ccccc1)Nc1ccc(F)c(F)c1,-21,-19%,-6,-1%,?,-2%
c1ccc(Cn2nnnc2CN2CCN(Cc3ccc4c(c3)OCO4)CC2)cc1,-18,·,0,-20%,20µM*,-4%
CC1(C)Oc2ccc(C#N)cc2[C@H](N2CCCC2=O)[C@H]1O,·,-16%,4,4%,0%,-2%
O=C(NCc1ccc2c(c1)CCO2)Nc1ccccc1,·,·,-3,-5%,-12%,·
COc1ccc(C2NC(=O)NC(O)(C(F)(F)F)C2C(=O)c2ccc(F)cc2)cc1 (stereo not drawn),-1,-1%,-2,-2%,?,-9%
CC1CCCC(NC(=O)COC(=O)[C@@H](NC(=O)c2ccco2)C(C)C)C1C (stereo partly drawn),·,·,8,4%,?,·
NS(=O)(=O)c1cc2c(cc1Cl)=NC(CCC(=O)O)=NS=2(=O)O,·,-5%,·,·,-4%[13.5 µM],2%[11.4 µM]
CC(=O)/C=C\c1cn(-c2ncc(C(F)(F)F)cc2Cl)c2ccccc12,-124*,32µM*,-8,6%,-7%,-5%
